# Rango complex inh: qHTS Assay for Inhibitors of Rango (Ran-regulated importin-beta cargo) - Importin beta complex formation; 340,000 compounds, 0.031% hits; Rango CFP/YFP FRET sensor + importin beta, 45 min; Importin subunit beta-1 (Homo sapiens), Q14974; Potency, µM (top dose mostly 92.2 µM), inactives show at the highest dose inhibition of complex formation; AID 540263, 2011; calls by dose curve;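 also: 0% = DMSO wells and 100% = buffer wells lacking importin beta; nearly all actives have a fitted effect of over 15% in size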
#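 FRET biosensor (snurportin 1 IBB flanked by EYFP and cerulean), 50 nM, with compound 5 min, then 0.125 microM importin beta in PBS, 1 mM DTT, 0.02% Tween-20, 0.1% BSA. CFP/YFP ratio read after 45 min at room temperature; pre-read flags interference.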
# Rango release inh: qHTS Assay for Inhibitors of RanGTP induced Rango (Ran-regulated importin-beta cargo) - Importin beta complex dissociation | Biochemical FRET Rango-importin beta, RanGTP-induced dissociation | Potency, µM (top dose mostly 46.1 µM), without a hit: at the top dose activity change, negative = inhibition | 340,000 compounds, 0.071% hits | AID 540253, 2011; calls by dose curve; also: % of control where 0% means no effect; nearly all actives have a fitted effect of over 45% in size
#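 FRET read at 45 min, room temperature: inhibitors block the CFP/YFP signal rise when RanGTP (0.6 uM Ran, 2 mM GTP, 0.2 uM RCC1) frees Rango (0.1 uM) from importin beta (0.25 uM). Pre-read after 5 min compound exposure flags interference.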
# A549 viability: Nrf2 qHTS screen for inhibitors: counterscreen for cytotoxicity | A549 ARE-Fluc cells, CellTiter-Fluor viability, 18-24 h | Potency, µM (highest dose often 46 µM), without a hit: at the top dose activity change, negative = cytotoxicity, actives largely listed as inhibitors | 390,000 compounds, 0.16% hits; also: % is scaled to controls: 0 for no effect and ±100 for the full control effect
#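 Cytotoxicity counterscreen: CellTiter-Fluor fluorescence was measured in A549 ARE_Fluc cells after 18-24 h of compound exposure in a concentration series. The subsequent BugLite luminescent read reports ARE-luciferase activity.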
# Nrf2 block: Nrf2 qHTS screen for inhibitors | Potency, µM (series often up to 46 µM), without a hit: top-dose activity change, negative = inhibition, actives largely listed as inhibitors | AID 504444, 2011 | A549 ARE-Fluc reporter, luciferase luminescence, 18-24 h | 360,000 compounds, 2.1% hits; also: % is scaled to controls: 0 for no effect and ±100 for the full control effect; nearly all actives have a fitted effect of over 60% in size
#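 In this cell-based qHTS, ARE-driven firefly luciferase in A549 cells reports Nrf2 activity; the luminescent signal after BugLite lysis is the measured value, with a prior CellTiter-Fluor read for cell health.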
# Nrf2 ARE act: qHTS of Nrf2 Activators; AREc32 ARE-luciferase reporter (MCF7-derived line), luminescence, 24 h; Potency, µM (highest dose often 46.1 µM), inactives show at the top dose activation, usual class: activators; 410,000 compounds, 0.31% hits; AID 624171, 2012; also: % of control where 0% means no effect; nearly all actives have a fitted effect of over 65% in size
#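 Reporter line AREc32 (ARE-Fluc), seeded overnight in OPTI-MEM with 5% FBS; compound pin-transferred, 24 hr at 37 deg C, 5% CO2; luminescent read-out.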
# * = called active by the depositor; ? = inconclusive; . = no result given; [ ] = remark or other dose. This is a sample that favours compounds with a hit; in the whole collection about 2.3% have one here. Unless noted, calls follow the shape of the dose curve; as a rule, active = well fitted curve in the direction sought with a large enough effect; inconclusive = small, poorly fitted or top-dose-only effect, or another doubt; inactive = no such curve, though single readings can be large; an effect the other way counts as inactive or inconclusive. Potency is read from the fitted curve at half-maximal effect.
SMILES,Rango complex inh,Rango release inh,A549 viability,Nrf2 block,Nrf2 ARE act
O=C(CSc1ccc(Cl)cc1)N1CCN(c2ncc(C(F)(F)F)cc2Cl)CC1,2%,-1%,-15%,21µM*,0%
CC(C)(C)/C(O)=C/c1nc2cc(Cl)ccc2oc1=O,-1%,-15%,-4%,10%,10µM*
COc1ccc2c(c1)Cc1sc(NC(=O)c3cccc(C)c3)nc1-2,.,.,-13%,21µM*,2%
O=c1c(Cl)c(N/N=C/c2ccc(Br)cc2)cnn1-c1ccccc1,1%,-6%,-20%,?,7.1µM*
O=C(Nc1nc2ccccc2n1CCN1CCOCC1)c1cn(-c2ccccc2)nc1-c1ccccc1,6%,2%,?,21µM*,0%
CCN(C(=O)C1CCCN(c2ncnc3onc(-c4ccc(F)cc4)c23)C1)c1ccccc1 (centres undefined),.,.,3%,27%,1%
O=[N+]([O-])c1cccc(S(=O)(=O)N2CCN(S(=O)(=O)c3ccc4c(c3)OCCO4)CC2)c1,.,.,1%,14%,.
Cc1nc(N2CCN(c3ccccn3)CC2)c2c(C)c(C(=O)Nc3ccc(F)cc3F)sc2n1,0%,21%,2%,?,1%
COC(=O)c1sccc1NC(=O)c1cccc(OC)c1,2%,-4%,3%,14%,6.3µM*
CCCSC1=C(C#N)C(c2ccc(OC)cc2)C2=C(CC(C)(C)CC2=O)N1 (centres undefined),-3%,-11%,-29%,23µM*,0%
CN(CC(=O)Nc1cc(S(=O)(=O)N2CCCC2)ccc1Cl)Cc1cccs1,0%,-6%,-8%,26µM*,1%
CCn1c(SCc2nc(-c3cccs3)no2)nnc1-c1c[nH]c2ccccc12,-2%,2%,?,18µM*,-1%
O=C(Nc1ccc(F)cc1)c1nc(S(=O)(=O)Cc2ccccc2)ncc1Cl,4%,12%,?,?,?
COc1ccccc1C(=O)COC(=O)c1ccccc1O,0%,1%,0%,-12%,?
CCOCc1c(C(=O)NCC(c2ccco2)N2CCCC2)oc2ccccc12 (centres undefined),1%,16%,1%,3%,7%
CCOc1ccc(C(=O)N2CCC(c3ccncc3)CC2)cc1,.,.,-17%,.,0%
Cc1nc2ccc(NS(=O)(=O)c3ccc(F)c(F)c3)cc2s1,?,-12%,3%,16µM*,2%
Cc1ccc(C(C(=O)NC2CCCCC2)N(Cc2ccccc2)C(=O)Cc2c[nH]c3ccccc23)o1 (centres undefined),3%,-11%,?,?,0%
NS(=O)(=O)c1ccccc1,-2%,-3%,-2%,8%,0%
O=C(NCC(c1cccnc1)N1CCOCC1)C(=O)Nc1ccc(F)cc1 (centres undefined),.,.,-6%,23µM*,1%
CCOC(=O)c1ccc(N2C(=O)c3n[nH]c(-c4ccco4)c3C2c2ccc(O)c(OCC)c2)cc1 (centres undefined),.,.,13%,?,-3%
CC(C)CN1C(=O)C(=O)N(CC(=O)Nc2cc(Cl)ccc2Oc2ccccc2)C1=O,-5%,-13%,?,23µM*,3%
CCOCCCNc1ncnc2onc(C)c12,.,.,-4%,24%,0%
CCOC(=O)c1ccc(NC(=O)CCc2nc(-c3ccc(C)cc3)no2)cc1,2%,-2%,-19%,15µM*,4%
Cc1ccc(/C=N/NC(=O)c2cc(-c3ccncc3)nc3ccccc23)o1,5%,-12%,-14%,?,0%
SMILES,Rango complex inh,Rango release inh,A549 viability,Nrf2 block,Nrf2 ARE act
CC(=O)OCC(=O)[C@@]1(O)CC[C@H]2[C@@H]3CCC4=CC(=O)C=C[C@]4(C)[C@H]3C(=O)C[C@@]21C,2%,0%,0%,?,0%
O=C(Nc1ccc(-c2csc(Nc3ccc(Cl)cc3)n2)cc1)c1cccc(C(F)(F)F)c1,1%,-14%,-8%,-28%,11%
S=C(N/N=C/c1ccco1)NC1CC2CCC1C2 (centres undefined),1%,-2%,3%,?,13µM*
CCOC(=O)C1=C(Cc2ccc(F)cc2)C(=O)c2ccccc2C1=O,?,?,16µM*,.,9%
CNc1ccccc1C(C)(C)c1cc(-c2ccc(F)cc2)no1,2%,13%,-15%,8.2µM*,-1%[9.22 µM]
O=C(NCC(c1ccco1)N1CCc2ccccc2C1)c1ccc(Cl)c([N+](=O)[O-])c1 (centres undefined),-2%,15%,-4%,13%,21%
Cc1ccc(NS(=O)(=O)c2ccc3c(ccn3C)c2)cc1C,.,.,5%,?,.
O=[S+]([O-])(c1ccc2c(c1)OCCO2)N1CCN([S+](=O)([O-])c2c(F)cc(O)cc2F)CC1,.,.,0%,17%,.
O=C(Nc1cc2nn(-c3ccccc3)nc2cc1Cl)c1ccco1,-3%,1%,1%,.,1µM*
O=C1CCCC2=C1C1(CCC1)N=C(Nc1nc3ccccc3o1)N2,.,.,13%,-5%,.
O=S(=O)(Nc1nc2ccccc2nc1NCc1ccco1)c1ccc(Cl)cc1,3%,3%,-13%,21µM*,8%
O=C(CSc1ccc(-c2cccs2)nn1)Nc1cccc(F)c1,.,.,0%,21µM*,7%
Cc1[nH]nc2nc(SCC(=O)NC3CCCCC3)n(-c3ccc(Br)cc3)c(=N)c12,0%,-6%,?,18µM*,0%
O=C(Nc1ccc(Br)cc1)c1ccc(F)c(S(=O)(=O)NCc2cccs2)c1,1%,1%,-3%,12µM*,4%
CCC(CC)=NNc1cccc([N+](=O)[O-])c1,3%,-16%,-5%,-9%,-1%[9.22 µM]
O=S(=O)(c1ccc2c(c1)OCCO2)N1CCN(S(=O)(=O)c2ccc(F)cc2F)CC1,.,.,2%,7%,.
COc1ccccc1CC(Cc1nc2ccccc2[nH]1)c1nc2ccccc2[nH]1 (centres undefined),3%,0%,3%,18%,4%
Clc1cccc(-c2ccc(CNCCSc3nnnn3-c3ccccc3)o2)c1,.,.,?,11%,0%
Oc1ccc(Br)cc1-c1cc(-c2ccco2)[nH]n1,1%,-13%,3%,.,3.5µM*
Cc1ccc(-c2nc3sc(CCNC(=O)c4ccc(F)c(F)c4)c(C)n3n2)cc1,.,.,-4%,.,2%
Cc1ccc(C)c(NS(=O)(=O)c2cc3c(cc2Cl)NC(=O)CO3)c1,.,.,?,23µM*,-1%
Cc1nc2c(-c3ccccc3)c(C)[nH]n2c(=O)c1Cc1ccccc1,0%,0%,-18%,?,-1%
CCC(/C=C1\Sc2ccc(OC)cc2N1CC)=C\c1sc2ccc(OC)cc2[n+]1CCCS(=O)(=O)[O-],-1%,?,?,10µM*,0%
COc1ccc(Cl)cc1NC(=O)c1sc2nc(C)nc(N3CCOCC3)c2c1C,5%,7%,-19%,21µM*,0%
CN(c1ccccc1)S(=O)(=O)c1ccc(NC(=O)c2ccc(-c3ccccc3)cc2)cc1,?,10%,-21%,15µM*,0%

# High-throughput results: PubChem, National Center for Advancing Translational Sciences (NCATS)
